# Experimental data from PubChem BioAssay (NCATS).
# Inconclusive results are not listed. Activity calls are given as the source filed them. Calls follow the shape of the dose curve; as a rule, active = well fitted curve in the direction sought with a large enough effect; inconclusive = small, poorly fitted or top-dose-only effect, or another doubt; inactive = no such curve, though single readings can be large; an effect the other way counts as inactive or inconclusive.
# Tested on: not listed separately
# Experiment: qHTS of pediatric cancer cell lines to identify multiple opportunities for drug repurposing: Confirmatory screen for RD cells (AID 1347124);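 also: cells exposed to compound for 48 h before viability readout; nearly all actives have a fitted effect of over 65% in size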; as to activity change, negative = cytotoxic: % is scaled to controls: 0 for no effect and ±100 for the full control effect
# Details: RD rhabdomyosarcoma cell viability; series mostly up to 45.9 µM; activity change, negative = cytotoxic: at the top concentration
# Procedure, shortened: (§1)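 Viability after 48 h compound treatment at 37C, 500-1,000 cells/well, read as ATP luminescence with CellTiter-Glo. Primary screens used 11-point (MIPE, 0.78 nM-46 µM) or 8-point (NPC, 0.59 nM-46 µM) final concentrations; follow-up screens used 11-point dilutions.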
# Potency is read from the fitted curve at half-maximal effect.
SMILES,"activity change, negative = cytotoxic",Potency
C[C@]12CC[C@@H]3c4ccc(O)cc4C[C@@H](CCCCCCCCCS(=O)CCCC(F)(F)C(F)(F)F)[C@H]3[C@@H]1CC[C@@H]2O (stereo partly drawn),10.4% (inactive),–
C[n+]1cc2c3c(ccc2c2ccc4cc5c(cc4c21)OCO5)OCO3,–,1.82 µM (active)
CN1C[C@H](C(=O)N[C@]2(C)O[C@@]3(O)[C@@H]4CCCN4C(=O)[C@H](Cc4ccccc4)N3C2=O)C[C@@H]2c3cccc4[nH]cc(c34)C[C@H]21,4.28% (inactive),–
Nc1nc(N)c2nc(-c3ccccc3)c(N)nc2n1,-10.4% (inactive),–
C[C@]12C=CC(=O)C=C1CC[C@H]1[C@@H]3C[C@@H](O)[C@](O)(C(=O)CO)[C@@]3(C)C[C@H](O)[C@@]12F,–,7.37 µM (active)

# Tested on: not listed separately
# Experiment: qHTS of pediatric cancer cell lines to identify multiple opportunities for drug repurposing: Confirmatory screen for Rh18 cells (AID 1347125); also: nearly all actives have a fitted effect of over 55% in size; as to activity change, negative = cytotoxic: % is scaled to controls: 0 for no effect and ±100 for the full control effect
# Details: Rh18 rhabdomyosarcoma cells, viability; series mostly up to 45.9 µM; activity change, negative = cytotoxic: at the top concentration
# Procedure, shortened: as §1
SMILES,"activity change, negative = cytotoxic",Potency
C[C@]12CC[C@@H]3c4ccc(O)cc4C[C@@H](CCCCCCCCCS(=O)CCCC(F)(F)C(F)(F)F)[C@H]3[C@@H]1CC[C@@H]2O (stereo partly drawn),-19.4% (inactive),–
NCCCNCCSP(=O)(O)O,1.32% [at 9.58 µM] (inactive),–
C[n+]1cc2c3c(ccc2c2ccc4cc5c(cc4c21)OCO5)OCO3,–,1.62 µM (active)
CN1C[C@H](C(=O)N[C@]2(C)O[C@@]3(O)[C@@H]4CCCN4C(=O)[C@H](Cc4ccccc4)N3C2=O)C[C@@H]2c3cccc4[nH]cc(c34)C[C@H]21,2.52% (inactive),–
Nc1nc(N)c2nc(-c3ccccc3)c(N)nc2n1,3.06% (inactive),–
CN/C(=C\[N+](=O)[O-])NCCSCc1ccc(CN(C)C)o1,1.77% (inactive),–
C[C@]12C=CC(=O)C=C1CC[C@H]1[C@@H]3C[C@@H](O)[C@](O)(C(=O)CO)[C@@]3(C)C[C@H](O)[C@@]12F,–,9.27 µM (active)

# Tested on: not listed separately
# Experiment: qHTS of pediatric cancer cell lines to identify multiple opportunities for drug repurposing: Confirmatory screen for Rh30 cells (AID 1347126); also: nearly all actives have a fitted effect of over 55% in size; as to activity change, negative = cytotoxic: % is scaled to controls: 0 for no effect and ±100 for the full control effect
# Details: Rh30 rhabdomyosarcoma cell viability; series mostly up to 45.9 µM; activity change, negative = cytotoxic: at the top concentration
# Procedure, shortened: as §1
SMILES,"activity change, negative = cytotoxic",Potency
C[C@]12CC[C@@H]3c4ccc(O)cc4C[C@@H](CCCCCCCCCS(=O)CCCC(F)(F)C(F)(F)F)[C@H]3[C@@H]1CC[C@@H]2O (stereo partly drawn),-18.7% (inactive),–
NCCCNCCSP(=O)(O)O,-18.1% [at 9.47 µM] (inactive),–
CN1C[C@H](C(=O)N[C@]2(C)O[C@@]3(O)[C@@H]4CCCN4C(=O)[C@H](Cc4ccccc4)N3C2=O)C[C@@H]2c3cccc4[nH]cc(c34)C[C@H]21,-5.48% (inactive),–
Nc1nc(N)c2nc(-c3ccccc3)c(N)nc2n1,-26.3% (inactive),–
CN/C(=C\[N+](=O)[O-])NCCSCc1ccc(CN(C)C)o1,–,0.185 µM (active)
C[C@]12C=CC(=O)C=C1CC[C@H]1[C@@H]3C[C@@H](O)[C@](O)(C(=O)CO)[C@@]3(C)C[C@H](O)[C@@]12F,–,7.37 µM (active)

# Tested on: not listed separately
# Experiment: qHTS of pediatric cancer cell lines to identify multiple opportunities for drug repurposing: Confirmatory screen for Saos-2 cells (AID 1347127); also: nearly all actives have a fitted effect of over 60% in size;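 as to activity change, negative = cytotoxic: plate controls were DMSO for no effect and bortezomib for full effect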
# Details: Saos-2 osteosarcoma cell viability; series mostly up to 45.9 µM; activity change, negative = cytotoxic: at the top concentration; outcome: at the top concentration
# Procedure, shortened: as §1
SMILES,"activity change, negative = cytotoxic",Potency,outcome
C[C@]12CC[C@@H]3c4ccc(O)cc4C[C@@H](CCCCCCCCCS(=O)CCCC(F)(F)C(F)(F)F)[C@H]3[C@@H]1CC[C@@H]2O (stereo partly drawn),-19.7% (inactive),–,–
NCCCNCCSP(=O)(O)O,-1.29% [at 9.58 µM] (inactive),–,–
C[n+]1cc2c3c(ccc2c2ccc4cc5c(cc4c21)OCO5)OCO3,–,1.29 µM (active),–
CN1C[C@H](C(=O)N[C@]2(C)O[C@@]3(O)[C@@H]4CCCN4C(=O)[C@H](Cc4ccccc4)N3C2=O)C[C@@H]2c3cccc4[nH]cc(c34)C[C@H]21,9.38% (inactive),–,–
Nc1nc(N)c2nc(-c3ccccc3)c(N)nc2n1,-11.4% (inactive),–,–
CN/C(=C\[N+](=O)[O-])NCCSCc1ccc(CN(C)C)o1,–,–,inactive
C[C@]12C=CC(=O)C=C1CC[C@H]1[C@@H]3C[C@@H](O)[C@](O)(C(=O)CO)[C@@]3(C)C[C@H](O)[C@@]12F,–,9.27 µM (active),–

# Tested on: not listed separately
# Experiment: qHTS of pediatric cancer cell lines to identify multiple opportunities for drug repurposing: Confirmatory screen for OHS-50 cells (AID 1347128);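 also: compound exposure lasted 48 h at 37 degrees C; nearly all actives have a fitted effect of over 55% in size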; as to activity change, negative = cytotoxic: % is scaled to controls: 0 for no effect and ±100 for the full control effect
# Details: OHS-50 osteosarcoma cells viability; series mostly up to 45.9 µM; activity change, negative = cytotoxic: at the top concentration
# Procedure, shortened: as §1
SMILES,"activity change, negative = cytotoxic",Potency
C[C@]12CC[C@@H]3c4ccc(O)cc4C[C@@H](CCCCCCCCCS(=O)CCCC(F)(F)C(F)(F)F)[C@H]3[C@@H]1CC[C@@H]2O (stereo partly drawn),-23.3% (inactive),–
NCCCNCCSP(=O)(O)O,0.588% [at 9.58 µM] (inactive),–
C[n+]1cc2c3c(ccc2c2ccc4cc5c(cc4c21)OCO5)OCO3,–,2.57 µM (active)
CN1C[C@H](C(=O)N[C@]2(C)O[C@@]3(O)[C@@H]4CCCN4C(=O)[C@H](Cc4ccccc4)N3C2=O)C[C@@H]2c3cccc4[nH]cc(c34)C[C@H]21,-11% (inactive),–
CN/C(=C\[N+](=O)[O-])NCCSCc1ccc(CN(C)C)o1,3.86% (inactive),–

# Tested on: not listed separately
# Experiment: qHTS of pediatric cancer cell lines to identify multiple opportunities for drug repurposing: Confirmatory screen for SK-N-SH cells (AID 1347129);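 also: cells exposed to compound for 48 h before viability read; nearly all actives have a fitted effect of over 60% in size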;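 as to activity change, negative = cytotoxic: plate controls were DMSO for no effect and bortezomib control for full effect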
# Details: SK-N-SH neuroblastoma cell viability; series mostly up to 46.1 µM; activity change, negative = cytotoxic: at the top concentration
# Procedure, shortened: as §1
SMILES,"activity change, negative = cytotoxic",Potency
C[C@]12CC[C@@H]3c4ccc(O)cc4C[C@@H](CCCCCCCCCS(=O)CCCC(F)(F)C(F)(F)F)[C@H]3[C@@H]1CC[C@@H]2O (stereo partly drawn),8.54% (inactive),–
NCCCNCCSP(=O)(O)O,-2.99% [at 9.52 µM] (inactive),–
C[n+]1cc2c3c(ccc2c2ccc4cc5c(cc4c21)OCO5)OCO3,–,1.44 µM (active)
Nc1nc(N)c2nc(-c3ccccc3)c(N)nc2n1,-4.13% (inactive),–
CN/C(=C\[N+](=O)[O-])NCCSCc1ccc(CN(C)C)o1,1.91% (inactive),–
C[C@]12C=CC(=O)C=C1CC[C@H]1[C@@H]3C[C@@H](O)[C@](O)(C(=O)CO)[C@@]3(C)C[C@H](O)[C@@]12F,-13.4% (inactive),–

# Biological target: N-terminal Xaa-Pro-Lys N-methyltransferase 1 (Homo sapiens) (UniProt Q9BV86)
# Sequence (Q9BV86 whole entry, looked up): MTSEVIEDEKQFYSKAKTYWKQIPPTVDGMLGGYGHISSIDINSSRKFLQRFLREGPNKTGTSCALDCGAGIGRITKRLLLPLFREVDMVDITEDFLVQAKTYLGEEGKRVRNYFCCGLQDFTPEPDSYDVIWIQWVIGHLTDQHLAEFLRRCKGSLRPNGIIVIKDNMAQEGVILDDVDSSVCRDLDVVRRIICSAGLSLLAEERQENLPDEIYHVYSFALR
# Experiment: qHTS Assay for Inhibitors of N-terminal methyltransferase 1 (NTMT1): LOPAC validation of the NTMT1 SAHH-coupled ThioGlo3 Assay (AID 1347143);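 also: SAH from peptide methylation measured as thiol fluorescence via SAHH coupling and ThioGlo3; nearly all actives have a fitted effect of over 70% in size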
# Details: recombinant NTMT1, SAHH-coupled ThioGlo3 fluorescence; series mostly up to 114 µM; activity change, negative = inhibition: at the top concentration
# Procedure, shortened: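 Steps: dispense 125nM NTMT1; pin-transfer test compounds at several concentrations, with 1uM RCC1-6 peptide as control; incubate 1 min; start with reagent holding 100uM SAM, 10uM SAHH, 15uM ThioGlo3; read at 0 and 30 min.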
SMILES,"activity change, negative = inhibition",Potency
O=C(O)CCCCCCCC(=O)O,-5.64% (inactive),–
CCN1CCC[C@H]1CNC(=O)c1c(O)c(Cl)cc(Cl)c1OC,–,50.1 µM (active)
CCCCCN(CCCCC)C(=O)C(CCC(=O)O)NC(=O)c1ccc(Cl)c(Cl)c1 (stereo not drawn),-0.612% (inactive),–
C[C@]12CC[C@@H]3c4ccc(O)cc4C[C@@H](CCCCCCCCCS(=O)CCCC(F)(F)C(F)(F)F)[C@H]3[C@@H]1CC[C@@H]2O (stereo partly drawn),16.9% (inactive),–
COc1cc(Cc2cnc(N)nc2N)cc(OC)c1OC,-10.5% (inactive),–
COC(=O)[C@H]1[C@H]2C[C@@H]3c4[nH]c5cc(OC)ccc5c4CCN3C[C@H]2C[C@@H](OC(=O)c2cc(OC)c(OC)c(OC)c2)[C@@H]1OC,–,56.2 µM (active)
CC(C)NNC(=O)c1ccncc1,-25.9% (inactive),–
NCCCNCCSP(=O)(O)O,-7.05% (inactive),–
CCN(CC)CC(=O)Nc1c(C)cccc1C,-14% (inactive),–
C[n+]1cc2c3c(ccc2c2ccc4cc5c(cc4c21)OCO5)OCO3,–,44.7 µM (active)
COCCOC(=O)C1=C(C)NC(C)=C(C(=O)OC(C)C)C1c1cccc([N+](=O)[O-])c1 (stereo not drawn),-10.6% (inactive),–
C[C@H](CS)C(=O)N1CCC[C@H]1C(=O)O,548% (inactive),–
CCCCCCCC/C=C\CCCCCCCC(=O)NCc1ccc(O)c(OC)c1,0.332% (inactive),–
CN1C[C@H](C(=O)N[C@]2(C)O[C@@]3(O)[C@@H]4CCCN4C(=O)[C@H](Cc4ccccc4)N3C2=O)C[C@@H]2c3cccc4[nH]cc(c34)C[C@H]21,-17.9% (inactive),–
CN(C)CC/C=C1\c2ccccc2COc2ccccc21,-23.6% (inactive),–
CC(C)COCC(CN(Cc1ccccc1)c1ccccc1)N1CCCC1 (stereo not drawn),–,50.1 µM (active)

SMILES,"activity change, negative = inhibition",Potency
C(=C\c1ccccc1)/CN1CCN(C(c2ccccc2)c2ccccc2)CC1,-6.07% (inactive),–
c1cc(CN2CCCCC2)cc(OCCCNc2nc3ccccc3s2)c1,–,22.4 µM (active)
CN1C(=O)CC[C@H]1c1cccnc1,66.2% (inactive),–
CC(=O)[C@@]1(O)CC[C@H]2[C@@H]3CCC4=CC(=O)CC[C@]4(C)[C@H]3CC[C@@]21C,-13.2% (inactive),–
COC(=O)C1=C(C)NC(C)=C(C(=O)OC(C)(C)CN(C)CCC(c2ccccc2)c2ccccc2)C1c1cccc([N+](=O)[O-])c1 (stereo not drawn),-18.6% (inactive),–
CCCNC(C)C(=O)Nc1ccccc1C (stereo not drawn),-7.78% (inactive),–
CC(C)[N+](C)(CCOC(=O)C1c2ccccc2Oc2ccccc21)C(C)C,-18.4% (inactive),–
Cc1nc2sccn2c(=O)c1CCN1CCC(=C(c2ccc(F)cc2)c2ccc(F)cc2)CC1,-21.4% (inactive),–
CCOC(=O)c1cnc2c(cnn2CC)c1NN=C(C)C,–,56.2 µM (active)
C[C@]12C=CC(=O)C=C1CC[C@H]1[C@@H]3C[C@@H](O)[C@](O)(C(=O)CO)[C@@]3(C)C[C@H](O)[C@@]12F,-14.6% (inactive),–
CC(=O)Nc1nnc(S(N)(=O)=O)s1,-17.2% (inactive),–
CN(C)CCOC(=O)COc1ccc(Cl)cc1,–,56.2 µM (active)
Cc1ccc(Cl)c(Nc2ccccc2C(=O)O)c1Cl,-0.602% (inactive),–
CCCN1C[C@H](CSC)C[C@@H]2c3cccc4[nH]cc(c34)C[C@H]21,-21.9% (inactive),–
CC(C)(C)c1ccc(C(=O)CCCN2CCC(OC(c3ccccc3)c3ccccc3)CC2)cc1,14.7% (inactive),–
CCN1CCc2nc(N)oc2CC1,–,56.2 µM (active)
